{
  "source": "PubChem BioAssay (NCI)",
  "note": "About 83,000 compounds went through this panel and 20% of them were active in at least one assay; those are over-represented in the sample as a whole.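 Compound tested at a single concentration for 48 hours in 96-well plates; a percent growth value below 10 was scored as active.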 Unmarked numbers belong to inactive results. Active and inactive are the calls of the source.",
  "data": [
    {"tested_on": "HCC-2998 colon", "assay": "NCI-60 one-dose screen, 48 h (100 = growth as untreated, 0 = no growth, -100 = all killed)", "details": "10 µM unless noted", "experimental": "Growth inhibition of the HCC-2998 human tumor cell line is measured as a screen for anti-cancer activity. Cells are grown in 96 well plates and exposed to the test compound for 48 hours. Compounds are tested at a single concentration, which is 10^-5 M for most compounds. The reported endpoint is percent growth (GI% or GIPRCNT), where numbers from 0 - 100% represent growth inhibition, and numbers from -100% - 0 represent cell death. For example, a value of 40 represents 60% growth inhibition. A value of 0 means no net growth occurred over the course of the experiment. A value of -40 indicates 40% of cells at the beginning of the experiment died by the end of the experiment. A value of -100 means all cells are dead at the end of the experiment.\nNCI-60 Human Tumor Cell Lines Screen was performed using the standard one-dose NCI protocol, which is described in more detail at https://dtp.cancer.gov/discovery_development/nci-60/default.htm.\nCompounds with GIPRCNT values below 10 were considered active. Activity score was based on GIPRCNT using the following formula: […]\nScore is 0 for GIPRCNT values of 100 or above, 50 for GIPRCNT values of 0, and 100 for GIPRCNT values of -100.", "values": [
      {"smiles": "COc1ccc(Nc2ncc(C#N)c(NCCCNC(=O)C3CCC3)n2)cc1", "growth": "97.2%"},
      {"smiles": "COc1ccc(C(O)c2cc3c(N)c(C(=O)Nc4cccc5ccccc45)sc3nc2C)cc1", "note": "(stereo not given)", "growth": "-38.8% (active)"},
      {"smiles": "O=C(NNc1nc2cc(F)ccc2n2c(CN3CCOCC3)ccc12)c1ccccc1", "growth": "32.8%"},
      {"smiles": "Nc1cc(-c2ccc(Cl)cc2)nn1-c1nnc(/C=C/c2ccco2)c(=O)[nH]1", "growth": "48.5%"},
      {"smiles": "CCCCCc1ccc(S(=O)(=O)Nc2ccc3nc(N)oc3c2)cc1", "growth": "98.5%"},
      {"smiles": "C[N+]1=C(/C=C/c2ccccc2Cl)C(C)(C)c2ccccc21", "growth": "103%"},
      {"smiles": "Nc1ncnc2c1N=C(c1ccc(F)cc1)CC(c1cccc(Nc3ccnc4cc(Cl)ccc34)c1)N2", "note": "(stereo not given)", "growth": "82.5%"},
      {"smiles": "O=C(Cc1ccc(/C=C/C(=O)c2ncc[nH]2)cc1)Nc1cc(F)c(F)c(F)c1", "growth": "75.2%"},
      {"smiles": "C=C(C)[C@@H]1CC[C@]2(C(=O)N3CCNCC3)CC[C@]3(C)[C@H](CC[C@@H]4[C@@](C)(CCC(=O)N5CCNCC5)[C@H](C(=C)C)CC[C@]43C)[C@@H]12", "growth": "81%"},
      {"smiles": "CCCOC(=O)Nc1nc2ccc(SCC)cc2s1", "growth": "79.7%"},
      {"smiles": "COCCn1cc(-c2csc(-c3c[nH]c4ccc(F)cc34)n2)c2cccnc21", "growth": "27.6%"},
      {"smiles": "COc1ccc(-c2cc(C(=O)N3N=C(c4ccc(N)cc4)CC3c3ccc(Cl)cc3)c3cc(OC)ccc3n2)cc1", "note": "(stereo not given)", "growth": "83.3%"},
      {"smiles": "Cc1cccc(-c2nc(C(C)C)sc2-c2ccnc(NCCCNS(=O)(=O)c3ccc(Cl)cc3)c2)c1", "growth": "75.2%"},
      {"smiles": "O=C(/C=C/C12c3ccccc3C(c3ccccc31)C1C(=O)NC(=O)C12)c1ccc(I)cc1", "note": "(stereo not given)", "growth": "100%"},
      {"smiles": "C=C(C)[C@@H]1CC[C@]2(C)[C@H](C=CC3=C4C[C@@](C)(CO)CC[C@]4(C)CC[C@]32C)[C@@]1(C)CCCN", "growth": "-92% (active)"},
      {"smiles": "Cc1c(C(C)(C)O)cn2ncnc(Oc3ccc(NC(=O)Nc4ccc(Cl)c(C(F)(F)F)c4)c(F)c3)c12", "growth": "125%"},
      {"smiles": "Cc1ccc2c(c1)=C/C(=C\\c1cc(-c3ccccc3)[nH]c1O)C(=O)N=2", "growth": "56.6%"},
      {"smiles": "O=C(O)CCCCCCCCCCN1C(=O)/C(=C2/C(=O)N(CC(=O)O)c3ccc(Br)cc32)SC1=S", "growth": "115%"},
      {"smiles": "C=CC(CC(c1ccccc1)(c1ccccc1)c1ccccc1)N(CC)CC", "note": "(stereo not given)", "growth": "69%"},
      {"smiles": "COC(=O)c1c2c(c(C)[n+]([O-])c1C)C(=O)C(NCc1ccccc1)=CC2=O", "growth": "16.9%"},
      {"smiles": "Clc1ccc(Nc2ncc(Cc3cccc(Cl)c3Cl)s2)cc1", "growth": "101%"},
      {"smiles": "CCCCCCCCCCCCCCCCCCOc1ccccc1CC(=O)NCC[N+](C)(C)C", "growth": "29.9%"},
      {"smiles": "O=C1OCC2=C1C(c1ccccc1)c1cc3c(cc1N2CCO)OCCO3", "note": "(stereo not given)", "growth": "0.753% (active)"},
      {"smiles": "Cc1oc(-c2ccc(Cl)cc2)nc1C1=NN(C(=O)c2ccncc2)C(c2ccccc2)C1", "note": "(stereo not given)", "growth": "102%"},
      {"smiles": "C(=C(\\C1=NCCN1)n1ccc2ccccc21)/c1ccccc1", "growth": "103%"},
      {"smiles": "C/C(Cc1ccc(Cl)cc1)=C(\\c1ccc(OCCN2CCCCCC2)cc1)c1ccc(OC(=O)c2ccccc2)cc1", "growth": "23.8%"},
      {"smiles": "OC1CSSC1Cn1cnc2c(Nc3ccc(OCc4cccc(F)c4)c(Cl)c3)ncnc21", "note": "(stereo not given)", "growth": "-81.7% (active)"},
      {"smiles": "Cc1ccc(OCCOCCOCCOc2ccc(C)n(O)c2=S)c(=S)n1O", "growth": "57.9%"},
      {"smiles": "COc1ccc(-c2cc(-c3cccnc3)nc3sc4c(N)c(C(C)=O)c(-c5ccccc5)nc4c23)cc1OC", "growth": "80.1%"},
      {"smiles": "N#Cc1c(-c2ccccc2)nc2c(c(-c3ccccc3)nn2-c2ccccc2)c1-c1ccc(N2CCCCC2)cc1", "growth": "107%"},
      {"smiles": "Nc1nc2ccccc2c2c(=O)c3cc(Cl)ccc3sc12", "growth": "97.5%"},
      {"smiles": "N#Cc1nn(-c2cc(=O)[nH]c3ccc(Br)cc23)c(N)c1C#N", "growth": "78.5%"},
      {"smiles": "COc1cc(O)c2c(=O)c3c(CC=C(C)C)cc(OC)c(O)c3oc2c1", "growth": "53.4%"},
      {"smiles": "Clc1cccc(C2Cc3cnccc3-c3[nH]c4ccncc4c32)c1", "note": "(stereo not given)", "growth": "76.7%"},
      {"smiles": "COc1cc(Cc2cc(OC)c(O)c(OC)c2)cc(OC)c1O", "growth": "73.5%"},
      {"smiles": "C=C1C(=O)O[C@@H]2C3C(=C(C)CC[C@@H]12)CC1O[C@]13C", "note": "(stereo not given in full)", "growth": "108% [6.75 µM]"},
      {"smiles": "CSc1ccc(N2C(=N)C(=S)N(c3ccc(C)cc3)C2=O)cc1", "growth": "104%"},
      {"smiles": "C#CCOc1cccc(Nc2ncnc3c2ncn3C2CCN(C(=O)CCl)C2)c1", "note": "(stereo not given)", "growth": "-22.8% (active)"},
      {"smiles": "Cc1ccc(S(=O)(=O)c2nc(-c3ccccc3)oc2SCC(N)=O)cc1", "growth": "105%"},
      {"smiles": "CCSc1ccnc(N)n1", "growth": "116%"}
    ]}
  ]
}
